Tau FP inhib: tau fibrillization inhibition (FP); P10636; K18 P301L tau heparin fibrillization, Alexa594 FP, 6 h; Potency, µM (top dose mostly 57.7 µM), usual class: inhibitors; 0.39% of 280,000 active; AID 1468; note: nearly all actives have a fitted effect of over 55% in size
Target sequence (P10636 561-689 P618L limits assumed): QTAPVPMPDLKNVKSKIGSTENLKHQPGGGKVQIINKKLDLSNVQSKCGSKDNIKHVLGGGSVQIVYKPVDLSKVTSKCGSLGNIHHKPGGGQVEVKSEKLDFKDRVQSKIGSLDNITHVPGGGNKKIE
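Quantitative HTS format: compounds meet 15 uM recombinant K18 P301L tau and Alexa 594-tau tracer in 100 mM sodium acetate pH 7; 20 uM heparin triggers fibrillization at 37 C over 6 hr; FP gives the signal.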
HPGD inh: blocks human HPGD enzyme activity | P15428 | purified HPGD, NADH fluorescence kinetic, PGE2 substrate | Potency, µM, usual class: inhibitors | 4.3% of 150,000 active; active = well fitted inhibition curve with a large enough effect, not every such curve was filed as active; inconclusive = small, poorly fitted or top-dose-only effect, or another doubt; inactive = no such curve, though single readings can be large or run the other way
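NADH formation kinetics: reaction with 30 uM PGE2 and 1 mM NAD+ (final), 20 nM enzyme, Tris-HCl pH 8 with Tween 20, after 15 min compound preincubation at room temperature. Fluorescence change, last versus first of five reads.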
Tau fluor counter: counter-screen for tau fibril formation inhibitors; tau K18 P301L Alexa594 fluorescence, heparin fibrillization; Potency, µM (top dose mostly 57.7 µM); 0.93% of 280,000 active; note: nearly all actives have a fitted effect of over 55% in size
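Human K18 P301L tau (15 uM unlabeled plus 0.24 uM Alexa 594-labeled, final) in 100 mM sodium acetate pH 7 was mixed with compound and 20 uM heparin and incubated 6 hr at 37 C.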
NPSR antagonist: blocks cAMP signaling of the human neuropeptide S receptor | Q6W5P4 | Potency, µM (top dose mostly 38.3 µM), usual class: inhibitors | 1% of 220,000 active | CHO-NPSR cells, cAMP TR-FRET, antagonist mode; note: nearly all actives have a fitted effect of over 50% in size
Target sequence (Q6W5P4 whole entry, looked up): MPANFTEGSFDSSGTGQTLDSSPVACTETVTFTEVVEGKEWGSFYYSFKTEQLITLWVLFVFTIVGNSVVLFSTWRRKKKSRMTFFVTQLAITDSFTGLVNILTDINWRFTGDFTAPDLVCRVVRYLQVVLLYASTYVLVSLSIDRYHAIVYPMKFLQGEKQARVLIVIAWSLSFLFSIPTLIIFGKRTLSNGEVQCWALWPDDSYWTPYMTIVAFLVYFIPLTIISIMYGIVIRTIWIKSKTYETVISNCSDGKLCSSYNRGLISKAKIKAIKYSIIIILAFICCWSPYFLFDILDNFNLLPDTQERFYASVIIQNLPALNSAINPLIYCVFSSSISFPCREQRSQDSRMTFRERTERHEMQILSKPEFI
ALDH1A1 block: inhibitors of human aldehyde dehydrogenase 1A1; Purified ALDH1A1, NADH fluorescence, propionaldehyde substrate; Potency, µM (top dose mostly 75.3 µM), actives largely listed as inhibitors; AID 1030; 7.3% of 220,000 active; active = well fitted inhibition curve with a large enough effect, not every such curve was filed as active; inconclusive = small, poorly fitted or top-dose-only effect, or another doubt; inactive = no such curve, though single readings can be large or run the other way
Tau ThT inhib: blocks human tau fibril formation measured by thioflavin T. P10636. recombinant tau K18 P301L (four-repeat tau fragment), heparin-induced fibrillization, ThT fluorescence. Potency, µM (top dose mostly 57.4 µM), hits mostly inhibitors. 2.1% of 270,000 active. AID 1460; note: nearly all actives have a fitted effect of over 55% in size
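Recombinant human tau K18 fragment […] carrying P301L, 15 uM unlabeled plus 0.24 uM Alexa 594-labeled, was fibrillized with 20 uM heparin in 100 mM sodium acetate pH 7 for 6 hr at 37 C; 30 uM ThT fluorescence read after 1 hr.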
Numbers stand for hits; - = inactive; ? = inconclusive; . = no result given; [ ] = dose if it differs, or a comment. Hits are enriched below; roughly 9.5% of the tested compounds scored in any of these assays. Unless noted, calls come from the whole dose curve; as a rule, active = well fitted curve in the direction sought with a large enough effect; inconclusive = small, poorly fitted or top-dose-only effect, or another doubt; inactive = no such curve, though single readings can be large; an effect the other way counts as inactive or inconclusive.

SMILES	Tau FP inhib	HPGD inh	Tau fluor counter	NPSR antagonist	ALDH1A1 block	Tau ThT inhib
N/C(Cc1ccc(Cl)c(Cl)c1)=N\OC(=O)c1ccc(Br)o1	-	.	-	-	-	-
COCCCNC(=O)c1c[nH]c2ccc(S(=O)(=O)N3CCc4ccccc43)cc2c1=O	28.2µM	.	?	-	?	-
COc1ccc(Cl)cc1S(=O)(=O)N1CCN(CC(=O)Nc2ccccc2C(F)(F)F)CC1	-	.	-	.	.	-
O=C(Nc1ccccc1NC(=O)NC1CCCCC1)NC1CCCCC1	-	-	-	-	-	-
Cc1ccccc1OCCSc1nc2ccc(NC(=O)c3ccccc3)cc2s1	11µM	.	?	.	.	-
CCn1c(CC(=O)Nc2cccc(Cl)c2Cl)nnc1SCCOc1ccc(OC)cc1	-	-	-	-	14µM	-
CC1=C(C(=O)c2ccccc2)C(c2cccc([N+](=O)[O-])c2)NC(=S)N1 (stereo not drawn)	-	.	-	-	1.12µM	-
CN(C)c1nc(Oc2ccc(=O)n(-c3ccccc3)n2)nc(N2CCOCC2)n1	-	-	-	-[7.67 µM]	-	-
CC(=O)N1CCCc2cc(S(=O)(=O)N3CCC(C(=O)NCc4ccccc4Cl)CC3)ccc21	-	.	-	.	.	-
COc1cc(/C=N/NC(=O)c2cccc([N+](=O)[O-])c2)cc(OC)c1O	-	.	-	-	-	?
O=c1[nH]c(SCc2c(F)cccc2Cl)nc2c1CCC2	-	.	-	.	.	-
CC(C)=C[C@H]1[C@@H](COC(=O)c2ccccc2Cl)C1(C)C	.	-	.	.	-[13.5 µM]	.
CC1(C)CC(=O)C(C2(O)C(=O)N(Cc3ccccc3)c3ccccc32)CO1 (stereo not drawn)	-	-	-	-	0.032µM	?
CC(C)C(C(=O)O)N1C(=O)/C(=C/c2cccn2C)SC1=S (stereo not drawn)	-	-	-	-	-	?
CCOC(=O)c1cc(-c2nnc(SCC(=O)Nc3ccc(F)cc3)o2)c(C)nc1C	-	14µM	-	?	10µM	-
Cc1ccc(-c2nsc(NC(=O)c3oc4cc(C)c(Cl)cc4c3C)n2)cc1	-	.	-	.	.	-
CCN(C(=O)c1cc2ccccc2oc1=O)c1ccccc1	-	-	-	-	-	-
Cc1cc(/C=C2\SC(=Nc3ccc(F)cc3)NC2=O)c(C)n1-c1ccc(S(N)(=O)=O)cc1	-	-	?	10µM	?	14.1µM
Cc1ccc2cccc(NC(=O)COc3ccccc3[N+](=O)[O-])c2n1	-	.	-	.	.	-
COc1cccc(-c2nnc3sc(-c4ccco4)nn23)c1	-	?	-	-[7.67 µM]	28µM	-
CS(=O)(=O)N1N=C(c2ccco2)CC1c1ccc(Cl)cc1 (stereo not drawn)	-	-	-	-	8.91µM	-
CCOc1ccc(N=Nc2c(=O)[nH]n3c(=O)cc(C)[nH]c23)cc1	-	39.8µM	-	-	-	3.55µM
Cc1ccc(S(=O)(=O)n2nc(-c3ccco3)nc2SCc2ccccc2)cc1	-	25.1µM	-	-	22.4µM	-
COc1ccc(OC(=O)c2nc(SCc3ccc(F)cc3)ncc2Cl)cc1	-	.	-	.	.	?
O=[N+]([O-])c1ccc(Sc2n[nH]c(-c3ccccc3)n2)nc1	-	8.91µM	-	-	-	-
SMILES	Tau FP inhib	HPGD inh	Tau fluor counter	NPSR antagonist	ALDH1A1 block	Tau ThT inhib
COC(=O)c1ccccc1NC(=O)/C=C/c1ccco1	-	-	-	-	25µM	-
CN(C)CCCNC(=O)c1ccc(-c2nc(-c3ccc(Cl)cc3)cs2)cc1	?	?	?	10µM	?	-
Cc1cccc(C)c1-n1ncc(C(=O)NCCCN2CCC(C)CC2)c1C1CCN(C(=O)OC(C)(C)C)CC1	-	.	-	.	.	-
Cc1cc(C)nc(NN2C(=O)/C(=C/c3ccc(O)cc3)SC2=S)n1	-	-	?	-	-	?
CCOCC(=O)Nc1nnc(C2CCCCC2)s1	-	-	-	-	18.9µM	-
COc1ccccc1CNC(=O)CSc1ccc(Br)cc1	-	28.2µM	-	-	-	-
COc1cccc(N2C(=O)C3CCCN3C2c2ccc(N(C)C)cc2)c1 (stereo not drawn)	-	-	-	-	1µM	-
CCCCCCN	.	-	.	.	-	.
Cn1cccc1/C=C1\SC(=S)N(Nc2ccccc2)C1=O	-	.	?	-	3.5µM	3.5µM
Cc1c(C(=O)NN)[nH]c2ccc([N+](=O)[O-])cc12	-	.	-	-	7.9µM	?
COc1ccc(NC(=O)Cn2c(=O)n(-c3ccccc3)c(=O)c3ccc(C(=O)NCc4ccc5c(c4)OCO5)cc32)cc1	?	.	-	.	.	-
O=C(COC(=O)C1(c2ccc(F)cc2)CCCC1)N1CCN(C(=O)c2ccco2)CC1	-	-	-	-	20µM	-
CCOC(=O)c1[nH]c(C)c(C(=O)OC)c1C	-	.	-	-	.	-
Cc1sc2nc(SCC(N)=O)n(-c3ccccc3)c(=O)c2c1C	-	.	-	-	18µM	-
C=CCn1c(C)c(C(C)=O)c(N2CCCC2)nc1=S	-	-	-	-	-	-
Cc1ccc(NC(=O)CCn2c(=S)oc3ccccc32)cc1	-	.	-	-	-	-
O=C(NCC1CCCO1)C1CCC(CNS(=O)(=O)c2ccccc2)CC1 (stereo not drawn)	-	-	-	-	14µM	-
O=C(Nc1ccc(N=Nc2ccccc2)cc1)c1ccccc1Cl	-	-	-	-	-	?
CN(C)C(=S)Nc1nc2ccccc2s1	-	.	-	?	7.9µM	?
Cc1onc(-c2c(F)cccc2Cl)c1C(=O)N1CCN(c2ncccn2)CC1	-	.	-	-	-	-
O=[N+]([O-])c1cc(Br)c(O)c(/C=N/Nc2nnnn2-c2cccc3ccccc23)c1	?	?	?	?	18µM	16µM
Cc1ccc(S(=O)(=O)Nc2cc(C)nn2-c2ccccc2)cc1	-	-	-	-	25µM	-
C=CCN1C(=O)C(O)(CC(=O)c2ccc(N)cc2)c2ccccc21 (stereo not drawn)	-	-	-	-	5.6µM	-
COc1ccc(C(=O)Cn2c(=O)n3nc(CCn4nc(C)cc4C)nc3c3cc(OC)c(OC)cc32)cc1	?	.	-	.	.	-
Cc1cccc(CSc2nc3c(c(=O)[nH]2)CCCC3)c1	?	7.9µM	-	-	-	-
CSc1nc(-c2ccco2)nn1C(=O)c1ccccc1	-	14.1µM	-	-	-	-

Screens as filed in PubChem.
